From the supplement of paper PMC3334620
In all, about 33,000 sequences were measured (“E-score (-0.5 to 0.5)”: median about -0.035, highest 2% from about 0.34 on). Many of the other results were omitted from the sample, so the highest values are more common in it than they were.

Each sequence was assayed against T1, Mot3 (UniProt P54785) (assay: PBM E-score (8-mer binding enrichment) (E-score (-0.5 to 0.5)); higher = stronger / more preferred TF binding). Conditions: protein concentration: 200 nM; construct: GST-full length.
T1 sequence: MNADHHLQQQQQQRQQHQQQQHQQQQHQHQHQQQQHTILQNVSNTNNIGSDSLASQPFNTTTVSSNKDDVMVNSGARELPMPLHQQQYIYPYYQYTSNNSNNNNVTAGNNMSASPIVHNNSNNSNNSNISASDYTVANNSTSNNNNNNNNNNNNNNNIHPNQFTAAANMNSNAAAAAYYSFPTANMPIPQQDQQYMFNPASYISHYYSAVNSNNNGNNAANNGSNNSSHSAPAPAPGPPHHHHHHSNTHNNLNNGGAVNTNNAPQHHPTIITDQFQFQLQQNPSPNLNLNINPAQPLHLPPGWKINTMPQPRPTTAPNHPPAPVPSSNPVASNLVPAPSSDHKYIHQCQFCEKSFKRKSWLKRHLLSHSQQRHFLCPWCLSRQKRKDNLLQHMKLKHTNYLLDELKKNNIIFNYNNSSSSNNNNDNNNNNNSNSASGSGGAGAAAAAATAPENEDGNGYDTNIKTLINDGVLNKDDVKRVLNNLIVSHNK
Description: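 Universal 'all 10-mer' protein binding microarrays (Agilent AMADID 015681) probed with GST-tagged S. cerevisiae TFs (full-length or DBD) made by in vitro transcription/translation (PURExpress), about 100-200 nM. Bound TF was detected with fluorescent anti-GST. Each ungapped 8-mer (which stands for itself and its reverse complement) is scored by the PBM enrichment score (E-score), a modified Wilcoxon-Mann-Whitney statistic from -0.5 to +0.5, computed with the Universal PBM Analysis Suite. Scale: above 0.35 generally sequence-specific binding.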

Sequence	PBM E-score
AGCGTGAT	-0.153
AGGAAATC	0.373
ACCTGATA	0.203
TTAAGTAA	0.0348
CCTGTAAC	0.295
GCAATGGA	-0.00402
GAATACAA	0.214
CGCACCTC	-0.0771
ACATGTCG	0.246
ATGTAGAA	0.359
CGAGCGCC	-0.0813
CAAGGTGC	0.0747
AATTTTAG	0.004
GGGCGTGA	-0.066
ATCACACA	0.143
AGAAGGAC	-0.198
ACAAGGCC	0.0968
CAGGCATG	0.358
CGCACCTA	-0.125
CCTATGTC	0.172
ATCATGTC	0.245
AGGCAACC	0.483
AAGATCTC	-0.0117
CTCAAGCC	-0.236
ACACGTTA	0.345

Sequence	PBM E-score
GGTCCTTA	-0.152
CTTCCACA	-0.14
AGCACGTA	0.136
AGGTACAT	0.367
AAGGCAAA	0.479
ATTACGCC	0.102
CTCGGCTA	-0.0141
GATAGGAA	0.197
AAATTACA	0.365
AGTGTGCG	-0.149
GCGTAGAA	0.232
GTTTTATA	0.101
AAACACGA	0.292
GATTAGCA	-0.0223
ACGCTTCC	-0.0948
AACACAGC	0.268
TCAACCAA	0.0249
ATTACCTA	0.332
ATTCTGAG	0.0253
CGCAGGCC	0.123
TAACACAA	0.332
TCAGGAGA	-0.0813
AATGTAAA	0.374
GGCGTGAA	-0.0959
CCACGATA	-0.107

Sequence	PBM E-score
GGTGTGTA	0.335
AGCAGGAG	-0.0982
CAGAAAAA	0.0512
GAAGATAC	-0.078
AGGAGTGC	-0.146
GGGCACAC	0.178
GAGGTAAC	-0.0204
CGATAGCA	-0.159
ACGGTTGG	-0.106
ACCAAGCA	-0.0877
AGCCTTAA	0.158
GGGTAAGA	-0.146
ACTACATA	0.325
GCATTACC	0.0719
ATGCTGCC	-0.0402
CTCAGGGC	-0.29
CTTTGGCC	0.0624
AATACCCC	-0.248
GGACACCA	-0.23
GGTGTAAC	0.164
CCGTGTTA	0.376
GAGGAGGC	-0.0566
AAGGCAAG	0.485
GTGAGGAA	-0.106
ACATCTTA	0.0996

Sequence	PBM E-score
ACGTGTAG	0.389
AACACGAC	0.344
TCGCCCCA	-0.213
ATTTACAA	0.363
GTGATCGA	0.11
CAGAAACA	0.0657
GTAGGTTA	0.22
AGAAGGCG	0.27
CCCTTTAC	0.15
CTCAGGCA	0.462
CGAAGGAG	-0.225
CACAGGCG	0.277
CCGCGGGA	-0.23
TAGTGGAA	-0.00095
CTCCGAAC	-0.132
GGGAGGCA	0.364
CAGAAACG	0.0904
ACGTATCC	-0.129
GCACCTCC	-0.215
AGGTTTGG	-0.141
ATTACACG	0.435
AACCGTAG	-0.229
CACCAGGA	-0.104
TGTAGGAA	0.406
GAGACTCA	-0.251

Sequence	PBM E-score
GGCCGAGA	-0.209
CCGCCTTC	-0.226
GATCCTCC	-0.303
AGGGCAAA	-0.0247
ATAGGCAA	0.486
CATGTTTC	0.24
TGCTAAAA	0.0711
GTCACCTA	-0.0234
ACGTCTCT	0.0141
GAAAGGGA	0.0421
CAAGGCCG	-0.0783
ACCTACCA	0.12
ACGTGTTC	0.221
AGCAGGAC	-0.096
ACCATTAC	0.168
CGTATGTA	0.309
CTAGCGGA	-0.00619
ATAGGTAA	0.356
CAGGTTCG	-0.00261
ATTGGAGA	-0.179
CTTGAAAG	0.0362
ATTTTTAC	0.34
ATGCAAAT	0.146
CTGCGTAA	0.302
CAAAGGCG	0.233

Sequence	PBM E-score
CCGAACAC	-0.0162
AAGCCTTA	-0.147
GAACATGA	0.238
ACTATTAC	0.25
CGGCATCA	-0.0726
CACATGTC	0.196
TTCGCAAA	0.0552
CCAGGCCA	-0.29
ACGGTACG	-0.0434
CCCATGTA	0.377
AGAAGGCT	-0.0686
ACAAAGCA	0.168
GTGTTAAA	0.384
AACATGTC	0.296
CAGCCTGC	-0.106
GAACCCTC	-0.176
ATAAGGCA	0.46
ATGACCAT	0.0148
AACACGTA	0.32
CCAAGGAA	0.254
CACAGGAC	-0.175
GGCCCAGA	-0.411
ATACCTGA	0.0776
ATTTAACA	0.354
AGTGCCCA	0.137

Sequence	PBM E-score
CGTATGCA	-0.0506
AACCTGCA	0.0857
TATTTAAA	0.231
CCAAAGGC	0.145
GAATGCAA	-0.0468
ATACATAT	0.359
TCTAGGCA	0.458
GATGTGTA	0.347
CTGTTTAC	0.28
CTAGACTA	-0.24
GTGAGAGA	0.0715
CCTAGGAC	-0.0674
GCACAGTA	-0.0809
AAGGCATA	0.321
GTACACAA	0.323
ACGTACCT	0.292
CACGTTCG	0.00382
ATCAACGC	0.194
ATAAACCG	-0.195
AGTTCTCG	-0.137
ACCAGCCA	-0.131
AAACATGT	0.374
CGTGTTAA	0.418
AGCAAGAA	-0.0228
GAATGTAA	0.295

Sequence	PBM E-score
TACGCGAA	0.221
ACTGTGTG	0.185
GACAGGCC	-0.139
GAATACAC	0.363
AGGTAAAT	0.318
GCTACAGC	-0.167
GACACGAC	0.31
GACGTGTA	0.318
TAATGTAA	0.354
TGATTACA	0.311
TCTGGTCA	-0.0723
ATCTAAAG	0.136
AGCGAAGC	-0.0443
GGTATGTA	0.343
GTCGTGGA	-0.26
AGAGGCAA	0.409
ATTATGTA	0.339
AGGTAATG	0.279
CAATGAGG	-0.197
ATGCCTAC	0.424
ATTTACAC	0.412
TAGAGGGA	-0.0707
ACAAAAGA	0.166
GCGCAAGC	-0.172
ACCTCGCA	-0.0135

Sequence	PBM E-score
GTCGTGTA	0.376
CCCCACAA	-0.0534
CGATTAAG	0.108
GTAGCCTA	0.177
ATTGGCCG	-0.176
CTTACATA	0.319
GGACAGCA	-0.224
AACCTGAC	-0.0317
CCAGGTAA	0.238
AGGAGGGG	-0.156
AGAGGCCA	-0.274
CTCGAGAG	-0.177
ACGTGTCT	0.14
AATACATT	0.235
CCCCGGGG	-0.37
ACCCGACA	-0.0489
GTAAGGTA	0.321
AGAGAGGA	-0.246
CGGCACTA	-0.184
GCCGTGCC	0.346
ACGGTTTG	-0.0879
TGGTACAA	0.0168
AAGCCCTG	-0.0744
TAGCGGAA	-0.15
ATAGGAAG	-0.0193

Sequence	PBM E-score
CCTACACG	0.336
CGCCCCCG	-0.351
GAGGGAAA	-0.199
AGTGAGCC	-0.0781
AGGGCACT	0.0516
AGAGTGGA	-0.0533
CTAGGAAA	0.246
CAGCCGCG	-0.0863
AATGTCAA	0.0969
TGCCTAAA	0.476
GTAATCCA	0.225
TGATGTAA	0.281
ACAGGAGA	-0.0281
AAGGCACT	0.486
AGGTTGGA	-0.173
GAGGCTAA	-0.134
ATTTCCAA	0.0549
CACTACGG	-0.1
TCCGTTCA	-0.194
CGTGCCCA	0.355
CGGAGGTA	-0.0405
ATTCCATG	0.0576
GACATATA	0.125
CGACTAGA	-0.0287
GTACCTTA	0.355

Sequence	PBM E-score
AGCAGGCC	-0.0206
ACCAGGCA	0.446
GCTCCCCC	-0.288
ACGTGTCA	0.342
TAGTGTAA	0.206
GTCATGCA	0.0879
GGTTCCTA	0.454
TGTGTTAA	0.401
AACGTGCG	0.0588
ACTGGCCC	-0.252
TGCGTAAA	0.342
GAACATAA	0.0111
CGCCCAAG	-0.105
CGTGTTTC	0.106
AAATGCCT	0.377
ACAATGGT	-0.058
AGAAACTA	-0.0831
GTTCCTAA	0.431
GCCGTGTA	0.349
GCGGTAAC	0.063
CTGTTAAG	0.259
GCGCCAGC	0.128
GCAAGGCC	-0.0626
GAAGGCCC	0.122
CGAAGGCA	0.476

Sequence	PBM E-score
TCTACACA	0.361
TATAGGCA	0.482
CCCCCGCA	-0.214
AGCCAAAT	-0.0958
TACATGTA	0.408
GGATGCGA	-0.246
AGGCAGCC	0.317
AAGGATCA	0.0089
GTGCCTCA	0.454
GGAAGGAA	0.384
TCAAGTCA	0.0447
AAGACGGC	-0.265
CGTTGATA	0.114
CAGACCAC	-0.109
GAGAAATC	-0.077
ATTAAGGA	0.0441
GCCTTTAC	0.357
CCAAGGCG	-0.0205
ACATGAAT	0.294
GTATGCTA	-0.0526
ACTTAAGG	0.157
AGCTAACC	-0.152
CCGACCAC	-0.189
AAAGATGG	-0.0558
TCAACGGA	-0.113

Sequence	PBM E-score
ATAGGAAC	0.456
ATGGGCAC	0.333
CCATCAGG	-0.179
CGGCAATC	-0.109
GACAGGGA	-0.089
CGCCTCCA	-0.0882
AGGCACCA	0.492
AAGGGTAT	-0.018
ACACCTAA	0.168
CAGCTCTA	-0.168
ATCAACAG	0.0788
CAAGGAAA	0.317
AAATGCCC	-0.192
ATCCGGAG	-0.0342
CGAATGAC	0.186
GAACCATC	-0.0773
GGGAAACA	-0.036
GCCAGCGC	-0.236
CTTCACGC	0.151
GGCACGTA	0.363
GCTAGGTA	-0.0278
AGTTAACA	0.279
CCACACCG	-0.0267
ATCCTGCG	0.0225
GAAGGGTA	0.0495

Sequence	PBM E-score
GTCGGGAA	-0.104
AGACTTTC	-0.187
CAATTGAA	-0.0107
CATGTATA	0.376
CCGAGGCA	0.308
CCTAGGCA	0.459
ACGTGTGA	0.184
CTGCAACA	0.0762
CAGAGATG	0.0978
ACTGCGCA	-0.17
AAACAGCT	-0.268
CTGGCACC	-0.232
CCTTAACA	0.315
TATGTTAA	0.396
CCTGTAAG	0.282
ATCGAACC	-0.089
ATAGGGAT	0.0533
ACGTGTTG	0.338
GAAAAGGC	0.228
TATTCACA	0.221
GGAAGGAC	-0.122
AATTTCCG	-0.0949
AGGGTACC	0.0598
GTGTTGTA	0.283
